Assay outcomes: PubChem, National Center for Advancing Translational Sciences (NCATS)
Sampled rows, rich in hits. Any-hit rate of the full collection: about 17%.
HepG2 tox: kills HepG2 cells in TGF-b inhibitor counter-screen; HepG2 CAGA-GFP viability, ATP luminescence, 18 h; Potency, µM (series often up to 46.1 µM), for inactives: top-dose activity change, negative = cytotoxicity, most hits filed as cytotoxic; 0.76% of 410,000 active
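CellTiter-Glo luminescence gave cytotoxicity after 18 hours at 37 degrees C. The cells were HepG2 CAGA-GFP in 1% FBS DMEM, stimulated with 500 pg/mL TGF-beta after compound addition. %Activity was normalised to no-cell wells (complete cell-killing) and DMSO (no toxicity), and curves were fitted and classified.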
TGFb inhibitor: inhibitors of TGF-b signaling; HepG2 CAGA-GFP TGF-b/SMAD3 reporter, GFP fluorescence, 18 h; TGF-beta stimulated, 500 pg/mL final; Potency, µM (doses to about 46.1 µM), for the others: at the top dose activity, negative = inhibition, most hits filed as inhibitors; 1.2% of 410,000 active; AID 588855; further: on the % scale 0 is the no-effect control and ±100 the full control effect; nearly all actives have a fitted effect of over 65% in size
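Inhibition was scored as loss of TGF-beta-induced (500 pg/mL final, 18 hours, 37 degrees C) GFP in HEPG2 cells carrying a CAGA-GFP reporter, in DMEM with 1% FBS. Well GFP was summed per cell; Activity was normalised to unstimulated and stimulated DMSO wells, then concentration-response fitting.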
HT1080 IDH1KD tx: toxicity to HT-1080 IDH1 knockdown cells (counter line). HT-1080 IDH1 knockdown viability, ATP luminescence, 48 h. Potency, µM (series often up to 46.1 µM), for the others: at the highest dose activity, negative = toxicity, hits mostly cytotoxic. 2% of 360,000 active;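 further: 0% = DMSO wells and -100% = cell-free medium wells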
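In this qHTS, HT-1080 cells depleted of IDH1 are exposed for 48 h at 37 °C to compound titrations. Toxicity is scored from CellTiter-Glo luminescence, with DMSO as full viability and medium alone as none.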
TDP1 cell noCPT: qHTS for Inhibitors of human tyrosyl-DNA phosphodiesterase 1 (TDP1): qHTS in cells in absence of CPT; DT40 Tdp1-/- hTDP1 cells, no CPT, ATP luminescence, 48 h; Potency, µM (top dose mostly 46.2 µM), for the others: top-dose activity change, negative = growth inhibition, actives largely listed as inhibitors; 15% of 420,000 active; AID 686978, 2013; further: on the % scale 0 is the no-effect control and ±100 the full control effect; nearly all actives have a fitted effect of over 55% in size
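Chicken DT40 Tdp1-/- cells stably complemented with human TDP1 were seeded at 400 cells/well with DMSO in place of 20 nM camptothecin. After compound pinning, cells grew at least 48 hr at 37 °C; viability read by CellTiter-Glo luminescence.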
HT1080NT lethal: kills 2HG-producing HT-1080-NT fibrosarcoma cells. Potency, µM (doses to about 46.1 µM), for inactives: at the top dose activity, negative = less viability, actives largely listed as cytotoxic. 1.6% of 360,000 active. HT-1080-NT fibrosarcoma viability, CellTiter-Glo ATP luminescence, 48 h;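 further: NT is the 2HG producing partner of a matched IDH1 knockdown line; 0% = DMSO-treated cells and -100% = media-only wells without cells; nearly all actives have a fitted effect of over 55% in size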
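Compounds were tested in concentration-response format on HT-1080-NT cells for 48 hours at 37 degrees C. Cell viability came from CellTiter-Glo luminescence; curves were classified by r2, response magnitude and activity.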
DT40 TDP1 CPT: growth inhibition of DT40 Tdp1-/-;hTDP1 cells with camptothecin (screen for TDP1 inhibitors) | chicken DT40 Tdp1-/-;hTDP1 cells + 20 nM CPT, ATP luminescence, 48 h | Potency, µM (titrated, usually from 46.2 µM), without a hit: at the highest dose activity change, negative = growth inhibition, hits mostly inhibitors | 12% of 420,000 active | AID 686979; further: on the % scale 0 is the no-effect control and ±100 the full control effect; nearly all actives have a fitted effect of over 55% in size
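Chicken DT40 Tdp1-/- cells complemented with human TDP1, 400 cells/well, exposed to compounds plus 20 nM camptothecin for at least 48 h at 37 C; viability read as ATP content by CellTiter-Glo luminescence.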
Active calls of the source: *; [ ] = remark or other dose. The call rests on the fitted dose curve; in most records, active means well fitted curve in the direction sought with a large enough effect; inconclusive means small, poorly fitted or top-dose-only effect, or another doubt; inactive means no such curve, though single readings can be large; an effect the other way counts as inactive or inconclusive. Potency means the concentration at half of the fitted maximal effect.

For Cc1onc(-c2ccccc2)c1NC(=O)N(Cc1ccccc1)C(C)C the results were HepG2 tox -7%, TGFb inhibitor -2%, HT1080 IDH1KD tx 1%, TDP1 cell noCPT inconclusive, HT1080NT lethal 8% and DT40 TDP1 CPT -15%.
Screening CC(C)(C)[C@H]1C=C(C(=O)NCc2nc3ccccc3[nH]2)O[C@@H](OCc2ccc(CO)cc2)C1 returned HepG2 tox -24%, TGFb inhibitor inconclusive, HT1080 IDH1KD tx -1%, TDP1 cell noCPT inconclusive, HT1080NT lethal -4% and DT40 TDP1 CPT 21µM*.
For O=C(c1ccc2c(c1)OCO2)N(Cc1cc2cc3c(cc2nc1N1CCOCC1)CCC3)CC1CCCO1 (stereo not drawn) the results were TDP1 cell noCPT -2% and DT40 TDP1 CPT 25%.
For COc1ccc(-c2nc(C)ncc2N=Nc2ccccc2)cc1 the results were HepG2 tox 2%, TGFb inhibitor -1%, HT1080 IDH1KD tx 0%, TDP1 cell noCPT -44%, HT1080NT lethal -9% and DT40 TDP1 CPT inconclusive.
Screening CCNc1ccccc(C(=O)/C=C/c2ccc3c(c2)OCO3)c1=O returned HepG2 tox -26%, TGFb inhibitor inconclusive, HT1080 IDH1KD tx -18%, TDP1 cell noCPT 16µM*, HT1080NT lethal -25% and DT40 TDP1 CPT 8.2µM*.
`O=C(c1ccc([N+](=O)[O-])s1)N1CCN(c2ccc(C(F)(F)F)cn2)CC1` gave HepG2 tox -35%, TGFb inhibitor inconclusive, HT1080 IDH1KD tx -15%, TDP1 cell noCPT 16µM*, HT1080NT lethal -12% and DT40 TDP1 CPT 13µM*.
`O=C(CSc1nc(O)c(C2CCCCC2)c(=O)[nH]1)Nc1ccccc1Cl` gave HepG2 tox 1%, TGFb inhibitor 11%, HT1080 IDH1KD tx 8%, TDP1 cell noCPT -6%, HT1080NT lethal 12% and DT40 TDP1 CPT 1%.
For CN(C)c1ccc(NC(=S)NC23CC4CC(CC(C4)C2)C3)cc1 the results were HepG2 tox -4%, TGFb inhibitor 19%, HT1080 IDH1KD tx 0%, TDP1 cell noCPT inconclusive, HT1080NT lethal 3% and DT40 TDP1 CPT 29µM*.
Screening Nc1ncc(S(=O)(=O)c2ccc([N+](=O)[O-])cc2)s1 returned HepG2 tox -13%, TGFb inhibitor -14%, HT1080 IDH1KD tx -17%, TDP1 cell noCPT inconclusive, HT1080NT lethal -25% and DT40 TDP1 CPT inconclusive.
O=S(=O)(c1ccc(-c2csc(=Nc3ccccc3)n2CCCN2CCOCC2)cc1)N1CCOCC1 was read as HepG2 tox -25%, TGFb inhibitor -2%, HT1080 IDH1KD tx -3%, TDP1 cell noCPT inconclusive, HT1080NT lethal -22% and DT40 TDP1 CPT inconclusive.
Screening CC(=O)Nc1c([N+](=O)[O-])cc2c3c(cccc13)CC2 returned HepG2 tox -6%, TGFb inhibitor 15%, HT1080 IDH1KD tx 0%, TDP1 cell noCPT -18%, HT1080NT lethal 26% and DT40 TDP1 CPT -20%.
O=C(C[C@@H]1C/C=C\CC[C@H](Cc2ccc(F)cc2)C(=O)OC[C@@H]2CCCN2C1=O)N[C@H](CO)Cc1ccccc1 was read as HepG2 tox -31%, TGFb inhibitor 17%, HT1080 IDH1KD tx -2%, TDP1 cell noCPT 5.2µM*, HT1080NT lethal -3% and DT40 TDP1 CPT 6.5µM*.
For COc1ccc(OC)c(-c2csc(NC(=O)Cc3ccccc3OC)n2)c1 the results were HepG2 tox -20%, TGFb inhibitor -27%, HT1080 IDH1KD tx -18%, TDP1 cell noCPT inconclusive, HT1080NT lethal -2% and DT40 TDP1 CPT -18%.
Cc1cc(CNC(=O)CC2C(=O)NCCN2CC(C)(C)C)nn1C (stereo not drawn) was read as HepG2 tox 13%, TGFb inhibitor 13%, HT1080 IDH1KD tx 3%, TDP1 cell noCPT 8%, HT1080NT lethal 8% and DT40 TDP1 CPT 8%.
`CCn1c(SCC(=O)Nc2nc3ccc(OC)cc3s2)nc2c1c(=O)n(C)c(=O)n2C` gave HepG2 tox -11%, TGFb inhibitor -16%, HT1080 IDH1KD tx inconclusive, TDP1 cell noCPT inconclusive, HT1080NT lethal 1% and DT40 TDP1 CPT 18µM*.
O=C(COC(=O)Cc1ccc(Cl)cc1)NCc1cccs1 was read as HepG2 tox 3%, TGFb inhibitor 0%, HT1080 IDH1KD tx 0%, TDP1 cell noCPT -21%, HT1080NT lethal 11% and DT40 TDP1 CPT -3%.
`CCOC(=O)c1nnc(-c2ccc(C)cc2)nc1Oc1ccccc1Cl` gave HepG2 tox -17%, TGFb inhibitor inconclusive, HT1080 IDH1KD tx 23µM*, TDP1 cell noCPT inconclusive, HT1080NT lethal 23µM* and DT40 TDP1 CPT inconclusive.
For CN1C(C(=O)Nc2ccc(C(=O)O)cc2)=C(O)c2ccccc2S1(=O)=O the results were HepG2 tox 5.6µM*, TGFb inhibitor -3%, HT1080 IDH1KD tx -4%, TDP1 cell noCPT 4%, HT1080NT lethal -15% and DT40 TDP1 CPT -6%.
CCNS(=O)(=O)c1ccc(CCC(=O)Nc2ccc3c(c2)OCCO3)cc1 was read as HepG2 tox -35%, TGFb inhibitor -18%, HT1080 IDH1KD tx 5%, TDP1 cell noCPT 13%, HT1080NT lethal 3% and DT40 TDP1 CPT 25%.
`CC(C)(C)CNC(=O)c1cccc2c1C(=O)c1ccc(N3CCCC3)cc1S2(=O)=O` gave HepG2 tox -5%, TGFb inhibitor 0%, HT1080 IDH1KD tx 2%, TDP1 cell noCPT 16µM*, HT1080NT lethal -7% and DT40 TDP1 CPT 21µM*.
`N#Cc1nc(N2CCCC2)nc(N2CCCC2)n1` gave HepG2 tox -12%, TGFb inhibitor 0%, HT1080 IDH1KD tx inconclusive, TDP1 cell noCPT 14µM*, HT1080NT lethal -18% and DT40 TDP1 CPT 13µM*.
`COc1ccc(C2CC(c3ccc4ccccc4c3)=NN2C(=O)CN2C(=O)CCC2=O)cc1` (stereo not drawn) gave HepG2 tox -16%, TGFb inhibitor -10%, HT1080 IDH1KD tx -8%, TDP1 cell noCPT 23µM*, HT1080NT lethal -1% and DT40 TDP1 CPT 26µM*.
For Cc1nc2scc(C)n2c(=O)c1S(=O)(=O)NCCc1ccccc1 the results were HepG2 tox -2%, TGFb inhibitor -5%, HT1080 IDH1KD tx 2%, TDP1 cell noCPT inconclusive, HT1080NT lethal 8% and DT40 TDP1 CPT inconclusive.
CC(C)c1ccccc1OCC(O)CN1CCN(S(=O)(=O)c2ccc([N+](=O)[O-])cc2)CC1 (stereo not drawn) was read as HepG2 tox -9%, TGFb inhibitor -20%, HT1080 IDH1KD tx inconclusive, TDP1 cell noCPT 8.2µM*, HT1080NT lethal -29% and DT40 TDP1 CPT inconclusive.
For Cc1ccc(CN2C[C@H](Sc3ccccn3)C[C@H]2C(=O)Nc2ccc3sc(C)nc3c2)s1 the results were TDP1 cell noCPT -3% and DT40 TDP1 CPT 19%[9.04 µM].
